Reference: PubChem BioAssay
Calls of active or inactive are those of the source.

Experiments:
[1] = small molecules captured by biotinylated probe aFSTL3 – biochemical, small-molecule microarray, fluorescence 635/667, stem cell growth factor project, primary screen (AID 1064); details: higher = more signal;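 further: measures binding of the biotinylated anti-FSTL3 antibody to printed compounds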
[2] = binders from COS7 lysate, DM2A8 probe, primary screen, torsin A project, cell lysate, small-molecule microarray, fluorescence 635/667 (AID 1065); details: higher = more signal, COS7 lysate expressing mutant human TOR1A
[3] = small molecules captured by biotinylated probe aFGF2 – biochemical, small-molecule microarray, fluorescence 635/667, stem cell growth factor project, primary screen (AID 1067); details: higher = more signal;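 further: measures binding of biotinylated aFGF2 protein to printed compounds on slides; z-score merges feature fluorescence and signal-to-noise across triplicate slides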
[4] = small molecules captured by biotinylated probe aFGF10 – biochemical, small-molecule microarray, fluorescence 635/667, stem cell growth factor project, primary screen (AID 1071); details: higher = more signal;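 further: score merges 667 nm spot intensity and signal to noise from triplicate slides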
[5] = biological target: Neurogenic locus notch homolog protein 2 (Homo sapiens) (UniProt Q04721); assay: small molecules binding Notch2 protein – biochemical, small-molecule microarray, 635 nm fluorescence, stem cell growth factors, primary screen (AID 1073); details: higher = more signal
Neurogenic locus notch homolog protein 2 (Homo sapiens), sequence (Q04721 whole entry, looked up, canonical isoform): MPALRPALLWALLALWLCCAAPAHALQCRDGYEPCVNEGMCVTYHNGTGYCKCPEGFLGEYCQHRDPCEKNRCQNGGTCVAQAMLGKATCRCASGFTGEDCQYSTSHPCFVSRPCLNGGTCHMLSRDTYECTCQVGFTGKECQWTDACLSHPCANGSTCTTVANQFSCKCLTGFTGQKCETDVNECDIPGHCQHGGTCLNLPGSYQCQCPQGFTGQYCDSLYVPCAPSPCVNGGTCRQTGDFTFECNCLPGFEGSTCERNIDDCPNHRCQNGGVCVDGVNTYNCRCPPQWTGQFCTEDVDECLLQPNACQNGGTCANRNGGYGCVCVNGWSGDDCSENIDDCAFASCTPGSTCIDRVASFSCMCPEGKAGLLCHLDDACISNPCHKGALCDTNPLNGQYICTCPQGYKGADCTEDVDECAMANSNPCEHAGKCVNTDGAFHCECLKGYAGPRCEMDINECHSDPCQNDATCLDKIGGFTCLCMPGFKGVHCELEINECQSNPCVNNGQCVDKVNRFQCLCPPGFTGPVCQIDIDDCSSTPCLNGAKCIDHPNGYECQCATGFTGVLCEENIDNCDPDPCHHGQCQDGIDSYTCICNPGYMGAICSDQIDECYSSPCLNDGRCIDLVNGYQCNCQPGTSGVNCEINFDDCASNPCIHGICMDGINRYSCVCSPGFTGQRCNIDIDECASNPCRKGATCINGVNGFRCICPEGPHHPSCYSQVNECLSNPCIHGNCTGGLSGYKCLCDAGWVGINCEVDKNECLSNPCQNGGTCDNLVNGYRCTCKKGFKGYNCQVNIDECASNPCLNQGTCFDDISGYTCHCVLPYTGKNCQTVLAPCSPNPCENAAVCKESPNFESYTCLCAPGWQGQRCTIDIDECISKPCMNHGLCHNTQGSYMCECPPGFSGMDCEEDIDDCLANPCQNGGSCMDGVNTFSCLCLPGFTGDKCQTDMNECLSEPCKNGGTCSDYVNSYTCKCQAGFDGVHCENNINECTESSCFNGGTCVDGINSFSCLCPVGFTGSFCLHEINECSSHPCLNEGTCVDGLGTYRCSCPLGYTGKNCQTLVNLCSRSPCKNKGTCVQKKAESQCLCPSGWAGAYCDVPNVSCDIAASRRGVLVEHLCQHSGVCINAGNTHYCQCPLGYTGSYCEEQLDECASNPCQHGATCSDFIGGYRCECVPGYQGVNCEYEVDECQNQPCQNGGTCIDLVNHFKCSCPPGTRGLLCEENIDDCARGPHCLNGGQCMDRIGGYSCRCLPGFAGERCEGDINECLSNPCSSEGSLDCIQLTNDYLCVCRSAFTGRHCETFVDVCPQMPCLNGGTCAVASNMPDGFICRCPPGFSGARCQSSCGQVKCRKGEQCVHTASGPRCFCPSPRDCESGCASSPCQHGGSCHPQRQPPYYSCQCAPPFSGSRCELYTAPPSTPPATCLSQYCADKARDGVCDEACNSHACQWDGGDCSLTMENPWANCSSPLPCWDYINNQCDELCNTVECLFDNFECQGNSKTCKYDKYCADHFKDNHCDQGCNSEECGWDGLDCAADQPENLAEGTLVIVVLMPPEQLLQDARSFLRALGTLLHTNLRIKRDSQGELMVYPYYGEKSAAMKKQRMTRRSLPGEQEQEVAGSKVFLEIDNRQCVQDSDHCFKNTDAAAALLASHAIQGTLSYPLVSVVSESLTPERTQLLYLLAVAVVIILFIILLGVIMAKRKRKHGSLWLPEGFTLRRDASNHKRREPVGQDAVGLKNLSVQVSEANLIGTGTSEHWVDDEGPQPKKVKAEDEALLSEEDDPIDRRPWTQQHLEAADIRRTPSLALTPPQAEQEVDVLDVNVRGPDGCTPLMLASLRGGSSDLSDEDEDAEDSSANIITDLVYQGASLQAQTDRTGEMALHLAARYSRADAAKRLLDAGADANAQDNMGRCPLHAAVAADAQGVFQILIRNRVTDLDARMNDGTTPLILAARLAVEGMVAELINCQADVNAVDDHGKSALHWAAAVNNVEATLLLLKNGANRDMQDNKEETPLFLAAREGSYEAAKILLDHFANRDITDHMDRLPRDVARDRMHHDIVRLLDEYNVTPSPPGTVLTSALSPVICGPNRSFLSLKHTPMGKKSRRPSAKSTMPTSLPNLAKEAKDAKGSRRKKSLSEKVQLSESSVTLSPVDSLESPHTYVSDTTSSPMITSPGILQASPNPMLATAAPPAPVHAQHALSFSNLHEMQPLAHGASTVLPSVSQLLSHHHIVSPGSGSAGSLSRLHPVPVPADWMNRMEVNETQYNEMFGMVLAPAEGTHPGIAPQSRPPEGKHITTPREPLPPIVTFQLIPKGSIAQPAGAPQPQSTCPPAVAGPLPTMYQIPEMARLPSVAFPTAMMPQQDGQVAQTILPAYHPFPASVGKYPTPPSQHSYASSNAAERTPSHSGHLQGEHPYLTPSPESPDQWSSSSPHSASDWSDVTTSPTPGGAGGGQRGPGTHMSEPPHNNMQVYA

[6] = biological target: Pro-neuregulin-1, membrane-bound isoform (Homo sapiens) (UniProt Q02297); assay: small molecules binding neuregulin-1 protein – biochemical, small-molecule microarray, fluorescence 635/667, psychiatric disease protein project, primary screen (AID 1075); details: NRG1 binding, 635 nm fluorescence, higher = more signal;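 further: score combines 667 nm spot fluorescence with signal to noise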
Pro-neuregulin-1, membrane-bound isoform (Homo sapiens), sequence (Q02297 whole entry, looked up, the tested form may be a part, canonical isoform): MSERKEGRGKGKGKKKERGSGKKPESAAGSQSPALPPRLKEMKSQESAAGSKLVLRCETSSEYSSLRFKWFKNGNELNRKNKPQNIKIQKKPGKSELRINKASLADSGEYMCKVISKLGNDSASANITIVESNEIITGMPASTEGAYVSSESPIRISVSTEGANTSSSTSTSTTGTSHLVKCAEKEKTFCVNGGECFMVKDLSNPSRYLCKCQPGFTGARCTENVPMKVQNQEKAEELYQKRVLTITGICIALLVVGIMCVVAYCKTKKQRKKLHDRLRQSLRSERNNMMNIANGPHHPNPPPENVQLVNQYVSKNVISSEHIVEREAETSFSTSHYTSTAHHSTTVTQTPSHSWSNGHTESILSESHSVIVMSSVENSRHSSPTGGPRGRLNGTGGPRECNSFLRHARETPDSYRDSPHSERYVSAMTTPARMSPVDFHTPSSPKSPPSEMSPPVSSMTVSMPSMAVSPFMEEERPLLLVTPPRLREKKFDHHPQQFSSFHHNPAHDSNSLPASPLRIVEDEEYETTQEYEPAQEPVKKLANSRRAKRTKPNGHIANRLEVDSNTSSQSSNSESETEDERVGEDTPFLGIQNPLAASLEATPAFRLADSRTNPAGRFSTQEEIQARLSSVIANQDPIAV

[7] = tested on: Neuregulin-1 EGF-like domain; assay: small molecules binding NRG1 EGF domain – biochemical, small-molecule microarray, 635 nm fluorescence, primary screen (AID 1081); details: higher = more signal;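 further: binding of the protein to compounds printed on small-molecule microarray slides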
[8] = FRG1 expression reporter modulators in myotubes – cell-based, C2C12 myotubes, firefly/Renilla luciferase, luminescence, FRG1 inhibition for FSHD, primary screen (AID 1084); details: FRG1 promoter luciferase, higher = more signal, called active from +8 up or from −8 down
[9] = small molecules captured by biotinylated probe aFST – biochemical, small-molecule microarray, fluorescence 635/667, stem cell growth factor project, primary screen (AID 1086); details: higher = more signal;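 further: score merges 667 nm fluorescence with signal-to-noise of each printed compound spot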
[10] = binders of probe aHhip on microarray, primary screen, stem cell growth factor project, biochemical, small-molecule microarray, fluorescence 635/667 (AID 1087); details: higher = more signal;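 further: score merges spot fluorescence at 667nm with spot signal to noise ratio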

Structure (SMILES) | composite z-score [1] | composite z-score [2] | composite z-score [3] | composite z-score [4] | composite z-score [5] | composite z-score [6] | composite z-score [7] | z-score [8] | composite z-score [9] | composite z-score [10]
COC(=O)C(CC#Cc1ccc2c(c1)[C@]1(C(=O)N2)[C@H](C(N)=O)[C@H]2C(=O)O[C@H](c3ccccc3)[C@H](c3ccccc3)N2[C@@H]1c1ccccc1OCCO)C(=O)OC | 0.29 | 1.81 | -0.0122 | 0.765 | -0.21 | 1.67 | 1.4 | 1.69 (inactive) | -0.275 | -0.0994
CC(C)(C)OC(=O)CC[C@@]1(C(=O)N2CCOCC2)N=C(c2ccc(OCCCO)cc2)O[C@@H]1c1ccccc1CN=[N+]=[N-] | 0.12 | 0.161 | 0.254 | 0.674 | 1.1 | 1.88 | 1.31 | 3.86 (inactive) | 0.694 | 0.186
COc1cccc(C)c1NC(=O)O[C@H]1[C@H](OC(=O)Nc2ccccc2)[C@@H](OC(=O)Nc2ccccc2)[C@@H](OC)O[C@@H]1CO | -0.0439 | 0.639 | 0.0811 | 1.06 | 1.48 | 1.81 | 1.46 | 0.91 (inactive) | 0.837 | 0.149
CCCC[C@@H](O)C1=C(C)Cn2c(=O)n(-c3ccccc3)c(=O)n2[C@H]1CO | -0.571 | -0.0827 | -0.092 | 0.361 | -0.362 | -0.773 | -0.151 | -0.755 (inactive) | -0.378 | 0.0053
[N-]=[N+]=NCc1ccccc1[C@H]1OC(c2ccc(OCCCO)cc2)=N[C@@]1(CCS(=O)(=O)c1ccccc1)C(=O)O | 0.0191 | 0.401 | -0.0087 | 0.135 | 1.21 | 1.01 | 0.19 | 6.44 (inactive) | 0.785 | 0.0881
CN(C)CCCC[C@@H]1NC(=O)[C@H]2C[C@@H](C(=O)NCCCCCCNC(=O)CS)[C@@H](c3cccc(OCCO)c3)N2C1=O | 0.272 | 0.447 | -0.135 | -0.217 | -0.486 | 0.891 | 0.334 | 0.47 (inactive) | -0.346 | 0.411
Cc1ccc(S[C@]2(C(=O)NCc3ccccc3)CC(=O)N(Cc3ccccc3C(F)(F)F)[C@@H]2c2ccc(CO)cc2I)cc1 | 0.412 | -0.135 | -0.106 | -0.655 | -0.717 | 1.56 | 0.472 | -0.701 (inactive) | -0.319 | -0.251
Cc1ccc(S(=O)(=O)N2[C@@H](c3ccccc3)C(C(=O)O)=CC[C@H]2c2ccc(F)cc2)cc1 | -0.191 | 1.32 | 0.174 | 1.41 | -0.0595 | -0.0826 | 1.33 | -2.75 (inactive) | 0.654 | -0.252
CC(C)C[C@@H]1NC(=O)[C@@H]2C[C@H](C(=O)NCCCCCNC(=O)CS)[C@H](c3ccc(O)cc3)N2C1=O | 0.0099 | 1.8 | -0.0986 | -0.435 | 0.0232 | 1.75 | 1.17 | 2.98 (inactive) | -0.265 | -0.0994
CC1C2C(CCCO)=CC(C3C(=O)N(C(N)=O)C(=O)C23)N1Cc1cccc(OC(F)(F)F)c1 (stereo not given) | -0.261 | 0.913 | -0.0558 | 0.767 | 0.53 | 1.18 | 1.28 | 1.88 (inactive) | 0.269 | 0.0659
CC1CC/C=C\[C@H]2OC34C=CCN(CCN5CCOCC5)C(=O)[C@H]3N(C(CO)C(C)C)C(=O)[C@@H]4C2C(=O)O1 (stereo not given in full) | -0.0695 | 0.949 | -0.133 | -0.528 | -0.916 | 1.77 | 0.907 | -0.363 (inactive) | -0.249 | -0.069
C=CC[C@H](O)c1ccc(O)c2ccccc12 | -0.112 | 0.821 | -0.0558 | 0.513 | 0.61 | 0.826 | 1.3 | -0.0666 (inactive) | 0.193 | 0.0749
CN(C)CCCCNC(=O)[C@H]1C[C@H]2C(=O)N[C@@H](CCCCN(C)C)C(=O)N2[C@H]1c1ccc(O)cc1 | -0.162 | 0.857 | -0.215 | 0.301 | -0.0742 | -0.121 | 0.763 | -0.354 (inactive) | -0.349 | -0.16
C=CC[C@]12N=C(c3ccc(OCCCO)cc3)O[C@H]1c1ccccc1N(CCC)C2=O | 1.08 | 1.02 | 0.239 | 0.367 | 0.481 | 1.56 | 1.35 | 0.43 (inactive) | 2 | -0.0961
COC(=O)C(CC#Cc1ccc2c(c1)[C@]1(C(=O)N2)[C@H](C(=O)N2CCCCCCC2)[C@H]2C(=O)O[C@H](c3ccccc3)[C@H](c3ccccc3)N2[C@@H]1c1ccc(OCCO)cc1)C(=O)OC | 3.58 | 2.87 | 0.941 | 1.37 | 1.75 | 2.94 | 1.33 | 1.91 (inactive) | 3.35 | 2.77
Cc1ccc(S[C@]2(C(=O)NC3CC3)CC(=O)N(C3Cc4ccccc4C3)[C@@H]2c2ccc(CO)cc2I)cc1 | 0.851 | -0.1 | -0.133 | -0.0222 | -0.603 | 0.996 | 0.381 | -2.24 (inactive) | -0.228 | -0.286
CCCCC(=C=CC[C@H](O)c1ccccc1OCCO)CCO | -0.121 | -0.46 | -0.0579 | 0.656 | -0.543 | 1.4 | 0.787 | 0.125 (inactive) | -0.299 | 0.0749
CC1CC/C=C\[C@H]2OC34C=CCN(C(C)C)C(=O)[C@H]3N(C(C)CO)C(=O)[C@@H]4C2C(=O)O1 (stereo not given in full) | -0.213 | 0.104 | -0.129 | -0.19 | -0.0047 | -0.43 | 0.238 | -0.658 (inactive) | -0.088 | -0.137
C=C[C@@H](CO)NS(=O)(=O)c1ccc(Br)cc1 | 0.265 | -0.066 | -0.22 | -0.426 | -1.14 | -0.361 | -0.14 | -1.84 (inactive) | -0.257 | -0.156
CCCCN1CC=CC23O[C@@H]4/C=C\CCCOC(=O)C4[C@H]2C(=O)N(CCCCCCO)[C@@H]3C1=O (stereo not given in full) | 0.179 | -0.619 | -0.144 | -0.785 | -0.868 | 2.04 | 1.15 | -1.38 (inactive) | -1.09 | -0.0994
N#Cc1ccc(NN2C(C(O)c3ccc(B(O)O)cc3)C=CC3CN(c4ccccc4)C(=O)C32)cc1 (stereo not given) | 0.057 | 0.239 | -0.0893 | 0.0196 | 0.074 | 0.501 | 1.07 | 3.26 (inactive) | -0.0118 | -0.439
CCCCCCc1nc(Cc2cc(OC)c(OC)c(OC)c2)c(C)c2c1[Si](C(C)C)(C(C)C)OC2 | -0.491 | 0.0293 | -0.0328 | -0.0482 | -0.0366 | -0.186 | 0.105 | -0.474 (inactive) | -0.0696 | -0.274
CCCCN1CC=CC23O[C@@H]4C=CCCOC(=O)C4[C@H]2C(=O)N(CCO)[C@@H]3C1=O (stereo not given in full) | 0.18 | -0.881 | -0.276 | 1.02 | -1.29 | -0.944 | -0.397 | -0.183 (inactive) | -1.01 | 0.176
CC(C)c1ccc(NN2C(C(O)C3=C[C@H]4C[C@@H](C3)C4(C)C)C=CC3C(=O)N(c4ccccc4)C(=O)C32)cc1 (stereo not given in full) | 0.481 | 0.357 | 0.0301 | 0.605 | 1.16 | 1.74 | 0.885 | -1.01 (inactive) | 0.907 | -0.302
CN(C)C(=O)[C@]1(CCS(=O)(=O)c2ccccc2)N=C(c2ccc(OCCCO)cc2)O[C@@H]1c1ccccc1CN=[N+]=[N-] | 0.04 | -0.313 | 0.0308 | 0.849 | 1.55 | 1.14 | 1.29 | -0.882 (inactive) | 1.07 | -0.0994
CCOC(=O)C[C@H]1[C@H](OC(=O)c2cc3ccccc3oc2=O)[C@@H](NC(=O)c2ccc(-c3ccccc3)cc2)c2cc(OCCCO)ccc2N1C(=O)Cc1ccc(OC)cc1 | -0.428 | 0.0922 | -0.0667 | 0.67 | 0.992 | 0.178 | 1.18 | 0.228 (inactive) | 0.494 | -0.132
COC(=O)[C@@]1(Cc2ccc(F)cc2)[C@@H]2C(=CC(=O)[C@H]2CC(=O)C(=O)N2CCCC2)CN1C(=O)c1ccccc1 | 1 | 1.61 | 0.575 | 0.866 | 1.58 | 1.81 | 1.33 | 1.48 (inactive) | 2.02 | 0.655
